Not all results are given here. The hit rate among all sequences tested is not known here.
B1: il10ra_site1_normal_mot_a6c796b944619e241e020fd597ddb6da_0001_af2_000000092_0001_15_31_H_._HHH_b2_01778_af2_0001_0000100002_0000002_0_af2pred_0001 (protein)
chain: SSSSSSSEEEQEVHALIFFARISDNEDAAKISLELAKKIAEEINNEELREEIEELEKELSSSSSS
B2: il10ra_site1_normal_mot_HHH_b2_01705_af2_000000069_0001_44_57_H_._HHH_b1_04218_af2_0001_0000400020_0000001_0 (protein)
chain: SSSSSSDSEELLEEAEELLKEIKDPEERTEVYRKFAEELVELGDREAIERLSELFIRASSSSSSS
B3: il10ra_site1_sap_19_mot_HHH_b1_00992_000000182_0001_23_40_H_._HHH_b1_02574_0001_0000200023_0000001_0_0001 (protein)
chain: SSSSDEEEELVRAALRLAEQAYENGDPEAAKRLLWAAEFLAREIGDEELEELVERVEEKISSSSS
B4: il10ra_site1_sap_24_mot_HHH_b1_02665_000000293_0001_1_18_H_._HHH_b2_00244_0001_0000100001_0000001_0_0001_af2pred_0001 (protein)
chain: SSSSDSRELIRLLRRALELLNDGNPEEAEKLLERAQEIAEEANSLNLRVVIEFVLEQVEQHSSSS
B5: il10ra_site1_normal_mot_HHH_b2_08265_af2_000000206_0001_22_38_H_._HHH_b2_05887_0001_0000200025_0000002_0 (protein)
chain: SSSSSDEEEVEELTREIERLLEEGDLEEAARLIQELLRVAYENKDQEAIQLAWELAQLAKSSSSS
B6: il10ra_site1_normal_mot_HHH_b2_08186_000000021_0001_43_56_H_._HHH_b1_08707_0001_0000400035_0000001_0 (protein)
chain: SSSSSDIEELLEEAERLAEEGNPEEALRLLQEALRLIFENQDEELLQELWEVLRLVARLSSSSSS
B7: il10ra_site1_sap_8_mot_HHH_b1_06348_000000162_0001_1_15_H_._HHH_b1_06922_0001_0000100010_0000001_0_0001_af2pred_0001 (protein)
chain: SSSSSEAEKALRWFLRAVEELLKRGNPEAAKLALRDARFAAKFLNDEEIEERLEELEKLLDSSSS
B8: il10ra_site1_sap_18_mot_HHH_b1_04818_af2_000000063_0001_42_55_H_._HHH_b1_04225_af2_0002_0000100001_0000002_0_0001 (protein)
chain: SSSSDETEEVAELMREAVELDHNGDKEEAERVAREALELAEQLNNDVLRIQAEYLEKLIGSSSSS
B9: il10ra_site1_sap_17_mot_HHH_b2_03328_af2_000000127_0001_1_19_H_._HHH_b1_04993_0001_0000100008_0000001_0_0001 (protein)
chain: SSSSSIRERIIRLLYRALRLAAEGNPEEAERLIEEAHELAEELGDPELERYIRILLHFVRSSSSS
B10: il10ra_site1_sap_16_mot_HHH_b2_04251_af2_000000037_0001_42_56_H_._HHH_b1_07004_0001_0000200017_0000001_0_0001 (protein)
chain: SSSSDVRERAARVAIEVLRIAFQQSDPEALRAVWELFRRIIEEGDPELLEELEQLLEELRSSSSS
B11: il10ra_site1_sap_30_mot_HHH_b2_02053_af2_000000006_0001_3_19_H_._HHH_b2_06177_0001_0000100006_0000002_0_0001_af2pred_dldesign_0_af2pred (protein)
chain: SPEIEAIRALLKENLSLACAALAKLLAESGNQEDIALARELARLLFEDPERAKELAEKLLAELAK
B12: il10ra_site1_normal_mot_8756ee2cf497b5429c717dfc0c0bcfd6_0001_000000186_0001_1_13_H_._HHH_b1_07372_0001_0000100003_0000001_1 (protein)
chain: SSSSSEEAREVYELIRRAAELHRNGNPEEAEEVLKEAEELAREANNDVLLFQIEYLLRHIGSSSS
B13: il10ra_site1_sap_16_mot_HHH_b1_00992_000000182_0001_23_40_H_._HHH_b1_02295_af2_0001_0000300017_0000001_0_0001 (protein)
chain: SEQVREIEELLKRNVEQAIAALAHLLAKSGDPELLRLAKELSRLMFQNPEEARKLVEEILEELKK
B14: il10ra_site1_normal_mot_HHH_b2_03220_af2_000000223_0001_23_40_H_._HHH_b1_05042_0001_0000100015_0000001_0 (protein)
chain: SSSSSRELSEEAWELLREILELIYEGDEERAQELLREVEEIAEEANSFALEYTVRILKEQLSSSS
B15: il10ra_site1_sap_22_mot_690a356816548de866c59e88e666ab0a_0001_1_af2_000000025_0001_1_13_H_._HHH_b1_01796_af2_0001_0000400019_0000001_0_0001_af2pred_0001 (protein)
chain: SSSSDIAEADARQAFKLLEIAHEQNDEELLERALELLEYLARLSNDPEAERLLEEAEKLVGSSSS
B16: il10ra_site1_normal_mot_HHH_b1_01082_af2_000000031_0001_3_19_H_._HHH_b1_06064_0001_0000200007_0000001_0 (protein)
chain: SSSSSYEEVKKLIERIVELLRRGDHEEAEKLIRELEELAEELNNPSLRFVVRLLEEVLERLSSSS
B17: il10ra_site1_sap_17_mot_HHH_b1_03763_000000209_0001_22_38_H_._HHH_b1_06016_0001_0000500017_0000001_0_0001 (protein)
chain: SSSSDDDEELLEAALRIAEQALEAGDPESARLILLAAARIAEELGNEELLEEIRRLLEEIRSSSS
B18: il10ra_site1_normal_mot_HHH_b2_04131_000000071_0001_1_16_H_._HHH_b2_02423_af2_0001_0000200002_0000002_0 (protein)
chain: SSSSSSDEELQRLLHELLRLYLKGDPRVEEVAEELRELAEELNNEVARFIVEAVERRLSSSSSSS
B19: il10ra_site1_sap_21_mot_HHH_b1_05126_000000010_0001_38_52_H_._HHH_b2_05985_af2_0001_0000600013_0000001_1_0001 (protein)
chain: SSSSDLEEEIEKLLEELEELIKEGDRERITELALKIVKLIYEAKNAELLRRLWELVKAFYSSSSS
B20: il10ra_site1_normal_mot_HHH_b1_04771_000000013_0001_40_56_H_._HHH_b1_06413_0001_0000200008_0000001_0 (protein)
chain: SSSSDLDERVSRLSQEVFRLALRGNPEEAEKVVEEAIELAEEANNERALRVLRDLEQVLESSSSS
B21: il10ra_site1_normal_mot_HHH_b1_02997_000000220_0001_39_52_H_._HHH_b1_04476_0001_0000500018_0000001_0_af2pred_dldesign_0_af2pred (protein)
chain: SSSSSSSNEEVVALLRRAMEEPDPEEAKRLAEEALRLAQANNNEILAHTAQLLLEQLESSSSSSS
B22: il10ra_site1_sap_25_mot_HHH_b2_05761_af2_000000185_0001_1_18_H_._HHH_b1_05595_af2_0001_0000200006_0000001_0_0001 (protein)
chain: SSSSDEDERYVELSLRFAEWLLKEGDPEAAKRILEAAREIAERANNEELREELEELLEKIGSSSS
B23: il10ra_site1_normal_mot_3af0db62db2b275566dae2e03bf881fa_0001_000000003_0001_37_50_H_._HHH_b2_06527_0001_0000300018_0000001_0_af2pred_0001 (protein)
chain: SSSSSSDLEQQVRAAIWFAKNIHNPTVRRKALEFALKIAEEINNEELVEEIRELLEQVNSSSSSS
B24: il10ra_site1_normal_mot_3c6ad1a4bc7d4f5cf55cee527202d42a_0001_000000108_0001_32_49_H_._HHH_b2_03602_af2_0001_0000600008_0000001_0_af2pred_dldesign_0_af2pred (protein)
chain: SSSSSDKEYYDALVKYYKEALALGKPEAAEKIALKGAEMRLEGKSLEEFEEKAKEILEEESSSSS
B25: il10ra_site1_sap_23_mot_39ab2cb694c8b9c1dc7e65c0d672c93e_0001_000000036_0001_53_65_H_._HHH_b1_07337_0001_0000100009_0000001_0_0001 (protein)
chain: SSSSDEEYKEVKRLIEEIAEALRNNDEELVRELLEELRELAEEINNPAAEFSLRILEEALNSSSS
B26: il10ra_site1_normal_mot_HHH_b2_00277_af2_000000172_0001_1_17_H_._HHH_eva_0065_0002_0000400034_0000001_0 (protein)
chain: DPEKEKLEEEIREVLERFEKGKIDPEEAKELLSRLAFKAARLGDDEAVELAIRAYAAIHQAEQRS
B27: il10ra_site1_normal_mot_HHH_b2_00033_000000036_0001_41_54_H_._HHH_b1_08598_0001_0000300016_0000002_0 (protein)
chain: SSSSSSSDFQELALRALRLLIKRNDKELFQELWRLVKEIAEHGDPELREELEEFLEEISSSSSSS
B28: il10ra_site1_sap_19_mot_2fa031a62b9321f410fa37cb4b35ac9e_0001_af2_000000160_0001_1_14_H_._HHH_b2_08251_af2_0001_0000200005_0000002_0_0001 (protein)
chain: SSSSSDQEEAVELSLEAFRLALRGDPEEARRVLEEALELAEEAGDERMAKVIRDMLRALSSSSSS
B29: il10ra_site1_normal_mot_HHH_b2_00475_000000107_0001_44_57_H_._HHH_b2_01638_af2_0001_0000200008_0000002_0 (protein)
chain: SSSSEEEQRVAELLFRALRLLAEGNPEEAEKVVEEAQKLAEENNDEELRKYVEILRHFIESHSSS
B30: il10ra_site1_sap_16_mot_8756ee2cf497b5429c717dfc0c0bcfd6_0001_000000186_0001_1_13_H_._HHH_b1_03338_0001_0000100002_0000003_0_0001 (protein)
chain: SSSSTLEWSVKFMLEIVEELLERGDKEKAEHLLEALLRHLKEAGDPELLREVEELLEEVRKSSSS
B31: il10ra_site1_normal_mot_HHH_b2_02116_af2_000000165_0001_41_55_H_._HHH_b1_06457_0001_0000100001_0000001_0 (protein)
chain: SSSDHERAVELLLRAAEIAFERGNPHQARAAIRLAREIAERINDEELEELVEEVERRLEESSSSS
B32: il10ra_site1_sap_14_mot_HHH_b1_08411_af2_000000053_0001_1_20_H_._HHH_b1_08108_0001_0000200028_0000001_0_0001 (protein)
chain: SSSSSSDEYREAYELIEEAFHIEDEEEARELLEEAKELAERAGNWALRFAIQLLLEDLSSSSSSS
B33: il10ra_site1_sap_24_mot_HHH_b1_06912_af2_000000235_0001_1_15_H_._HHH_b1_04651_0001_0000100003_0000001_0_0001 (protein)
chain: SSSSDQELYRKVEELIEEAIELQRRGNPEEARRLLEELLEELEELNNPNMLYNVRHLLKAISSSS
B34: il10ra_site1_sap_19_mot_HHH_b1_05021_af2_000000167_0001_42_56_H_._HHH_b1_02196_0001_0000400015_0000002_0_0001 (protein)
chain: SSSSDAEEYLREVAVELLELFREGDPEKAEELLEEAREFLEEKGNRELVRMIEFQFRASEWSSSS
B35: il10ra_site1_normal_mot_HHH_b1_02397_af2_000000085_0001_39_57_H_._HHH_b1_03194_0001_0000100004_0000002_0 (protein)
chain: SSSSSSDVEELLERLEELLEEGNHEEAARLLQEALRHAFRNSDPELLKELHEFAKRLASSSSSSS
B36: il10ra_site1_sap_15_mot_HHH_b1_03531_000000273_0001_41_54_H_._HHH_b2_00993_0001_0000200012_0000001_0_0001_af2pred_0001 (protein)
chain: SSSSTEEEIRELLEEVEELIERGNNHEAAKLLKKLAELISELNNDELLKELRELAQLVIRVSSSS
B37: il10ra_site1_normal_mot_HHH_b1_06789_af2_000000041_0001_1_20_H_._HHH_b2_03029_0001_0000300011_0000002_0 (protein)
chain: SSSSSAEYLVRQALKAAKRLYEQGDPERAKEAIEIAENLARNANNPELEKLVEEFAEELENSSSS

Target: il10ra, Q13651
Assay: yeast display titration

Chain of il10ra, Q13651 (Q13651 whole entry): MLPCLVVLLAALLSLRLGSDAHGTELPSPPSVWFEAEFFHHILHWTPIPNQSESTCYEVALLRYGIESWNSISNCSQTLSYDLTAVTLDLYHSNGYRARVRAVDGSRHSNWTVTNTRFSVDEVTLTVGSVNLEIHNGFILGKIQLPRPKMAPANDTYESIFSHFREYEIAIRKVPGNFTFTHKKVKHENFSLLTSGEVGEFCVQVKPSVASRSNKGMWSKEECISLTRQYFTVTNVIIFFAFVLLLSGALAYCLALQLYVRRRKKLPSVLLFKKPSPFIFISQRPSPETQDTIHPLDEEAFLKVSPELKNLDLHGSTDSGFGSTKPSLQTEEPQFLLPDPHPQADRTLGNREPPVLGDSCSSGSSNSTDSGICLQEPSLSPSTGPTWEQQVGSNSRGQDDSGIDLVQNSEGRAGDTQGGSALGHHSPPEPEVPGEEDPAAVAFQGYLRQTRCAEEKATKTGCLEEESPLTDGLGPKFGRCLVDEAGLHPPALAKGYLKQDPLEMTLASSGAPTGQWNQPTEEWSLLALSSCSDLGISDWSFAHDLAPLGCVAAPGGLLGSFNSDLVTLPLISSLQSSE

Apparent Kd, inactive:
B1 no binding seen
B2 no binding seen
B3 no binding seen
B4 no binding seen
B5 no binding seen
B6 no binding seen
B7 no binding seen
B8 no binding seen
B9 no binding seen
B10 no binding seen
B11 no binding seen
B12 no binding seen
B13 no binding seen
B14 no binding seen
B15 no binding seen
B16 no binding seen
B17 no binding seen
B18 no binding seen
B19 no binding seen
B20 no binding seen
B21 no binding seen
B22 no binding seen
B23 no binding seen
B24 no binding seen
B25 no binding seen
B26 no binding seen
B27 no binding seen
B28 no binding seen
B29 no binding seen
B30 no binding seen
B31 no binding seen
B32 no binding seen
B33 no binding seen
B34 no binding seen
B35 no binding seen
B36 no binding seen
B37 no binding seen
